Laboratory results: PubChem BioAssay

Experiment: MRP1 drug-resistance reversers in H69AR cells – cell-based, doxorubicin co-treatment, pilot screen (AID 601)
Settings: H69AR cells + 2 uM doxorubicin, CellTiter-Glo, 72 h; measured here: viability with 2 uM doxorubicin; at 10 µM; stronger effect = lower value

Structure (SMILES)	viability
COc1ccc(OC)c(CNC(=O)CCN2C(=O)COc3ccccc32)c1	88.5%
Cc1ccc(C(=O)CSc2nnc(CNc3ccc(C)cc3C)o2)cc1	80.4%
CCn1c(SCc2cccc(C(F)(F)F)c2)nnc1-c1ccco1	81.1%
O=C(CC1CCCCC1)NCc1ccccn1	82.9%
c1ccc(-c2nn3nnnc3c3ccccc23)cc1	90.3%
CN=C(Nc1ccc2c(c1)OCO2)SC1CC(=O)N(c2ccccc2)C1=O (stereo not given)	82.3%
O=C1c2ccccc2C(=O)N1CCCCN1CCN(CCCCN2C(=O)c3ccccc3C2=O)CC1	84.8%
Cc1cccc(-n2ncc(C#N)c2N)c1	100%
Cc1cc(NC(=O)COc2ncnc3sc(C)c(C)c23)no1	86.7%
O=C(CN1C(=O)CCS(=O)(=O)c2ccccc21)NCc1ccc(F)cc1	95.3%
C=CCSc1n[nH]c(-c2ccc(OC)cc2)n1	87.9%
COc1ccc(N2CCN(C(=O)CN3C(=O)C4CC=CCC4C3=O)CC2)cc1 (stereo not given)	91.5%
CSC1CCCCC1(O)CSc1nc2c(cc1C#N)CCCC2 (stereo not given)	95.2%
O=C(CCCCn1c(=O)[nH]c2ccsc2c1=O)NCc1cccnc1	97.1%
CCc1nnc(NC(=O)OCc2ccccc2)s1	94.9%
O=C(CP(=O)(c1ccccc1)c1ccccc1)N1CCCCC1	86.9%
Cc1nc(NC2=NCN(CCc3ccccc3)CN2)nc2c(C)cccc12	93.7%
O=C(c1ccc(CNS(=O)(=O)c2cccc(C(F)(F)F)c2)cc1)N1CCOCC1	80.9%
CCNc1oc(COc2ccccc2F)nc1C#N	77.4%
CC1CC(C)CN(CCCNC(=O)c2ccc3c(c2)NC(=O)C(N2CCCCC2)S3)C1 (stereo not given)	82.8%
